# From PubChem BioAssay
# The list is not random: actives were taken first. Their share in the collection is about 0.5%.
# E coli growth-1: E. coli growth inhibition, primary screen, OD600. Escherichia coli growth, 23 h; hits give low values. OD600 absorbance (no concentration beside the values). actives 0.21% (n = 330,000). AID 1053175, 2014;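 active = OD600 absorbance below the run mean of sample wells minus 3.6 SD, in any replicate, cut at about 0.56 in these data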
# phage Ecoli inh: growth loss of phage-infected E. coli, primary screen, RecBCD inhibitor project, absorbance, with phage, HTS | inhibition, % at 11.9 µM | actives 0.26% (n = 360,000); in the data active = inhibition above about 11%
# AddAB inh: growth inhibition of E. coli expressing H. pylori AddAB, primary screen, AddAB inhibitor project, absorbance; actives 0.29% (n = 330,000); inhibition, % at 11.9 µM; in the data active = inhibition above about 12%;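 also: 0% = vehicle wells of infected cells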
# Tat transport: E. coli Tat export inhibitors, primary screen, MC4100, TorA-mCherry reporter, fluorescence, single point. inhibition, % at 10 µM. actives 0.036% (n = 340,000). AID 488895, 2010;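 active = mean replicate inhibition at least 50% and at least half of replicates individually reaching 50%; inconclusive = only one of the two criteria met; inactive = neither criterion met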;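 also: exported cargo escapes ClpAP degradation while cytoplasmic cargo is degraded and loses fluorescence; 0% = median of neutral control wells and 100% = median of NaSCN control wells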
# E coli growth-2: E. coli V3065 growth inhibition, primary screen, counter-screen for AddAB inhibitor project, absorbance, OD600; 18 h; AID 449728, 2010; inhibition, % at 11.9 µM; actives 0.27% (n = 330,000);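 active = inhibition above the campaign's mean inhibition across all tested compounds plus 3 SD, cut at about 9.9% in these data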;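 also: uninfected addAB+ strain grown without phage in ampicillin broth; 0% = DMSO wells and 100% = ciprofloxacin 0.95 µg/ml wells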
# AddAB conf: growth loss of phage-infected E. coli expressing H. pylori AddAB, confirmation, AddAB inhibitor project, absorbance, E. coli V3065, T4 phage, triplicate; shares compounds with AddAB inh; OD; T4 phage with gene 2 nonsense mutations; inhibition, % at 11.9 µM; actives 64% (n = 880); AID 488942, 2010;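 active = mean inhibition above a set limit taken from the earlier primary screen, cut at about 13% in these data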;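 also: higher means less bacterial growth since AddAB block lets phage replicate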
# RecBCD counter: growth loss of RecBCD+ E. coli with mutant T4 phage, counter-screen for AddAB inhibitor project, absorbance, V66 E. coli; shares compounds with AddAB inh; actives 73% (n = 880); OD growth; inhibition, % at 11.9 µM;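 active = mean inhibition above the mean of solvent-only control wells plus 3 SD, cut at about 4% in these data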;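 also: optical density read after an 18 h incubation at 37 °C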
# Bact viability: bacterial viability inhibition counter-screen, confirmation, counter-screen for AddAB inhibitor project, absorbance. absorbance (AddAB counterscreen). shares compounds with AddAB inh. actives 35% (n = 880). AID 488956, 2010. inhibition, % at 11.9 µM; in the data active = inhibition above about 25%
# * marks the source's active call; other numbers are inactive results; ? = inconclusive; . = not tested or not shown.
SMILES,E coli growth-1,phage Ecoli inh,AddAB inh,Tat transport,E coli growth-2,AddAB conf,RecBCD counter,Bact viability
O=C(N/N=C/c1ccc([N+](=O)[O-])o1)C(O)c1ccccc1 (configuration not stated),.,11,86*,-20,15*,96*,11*,29*
Cc1cc(C(F)(F)F)n2ncc(C(=O)O)c2n1,0.76,4,17*,-4,6,-2,1,0
CCC(CC)NC(=O)Nc1ccc(C)cc1,0.7,-1,-1,-8,0,.,.,.
Cc1ccc(C(c2cc(Cl)c3cccnc3c2O)N2CCN(C)CC2)cc1 (configuration not stated),.,.,19*,-2,20*,9,9.4*,2
Cc1cn([C@H]2C[C@H](O)[C@@H](COS(=O)(=O)O)O2)c(=O)[nH]c1=O,.,0,1,-8,0,.,.,.
CCN(CC)c1ccc(C=NNc2cccc(C)c2)c(O)c1,0.66,.,.,.,.,.,.,.
O=C(CSc1nc2ccccc2[nH]1)Nc1ccc2c(c1)CCC2,0.61,5,18*,-17,7,3,5.2*,3
CCN1CCN(C(=O)C2CCN(c3nnc(-n4c(C)ccc4C)s3)CC2)CC1,0.73,1,131*,8,2,5,1,-1
CC(=O)Nc1ccc2nc(NC(=O)c3ccc([N+](=O)[O-])o3)sc2c1,0.62,1,15*,-12,9,41*,5.7*,12
O=C(C=Cc1ccccc1O)c1ccccc1O,0.57,2,.,-4,.,.,.,.
CC(=O)Nc1ccc(C(=O)OCC(=O)c2ccc(F)cc2)cc1,0.65,5,2,0,1,.,.,.
CC(=O)N1CCc2c(sc(NC(=O)c3ccc([N+](=O)[O-])o3)c2C#N)C1,0.67,8,.,3,.,.,.,.
Cc1noc(NS(=O)(=O)c2ccc(NC(=O)C(F)(F)F)cc2)c1C,0.7,3,15*,-12,9,-1,3,2
COc1ccc(S(=O)(=O)NN=Cc2ccc3c(c2)OCO3)c(OC)c1,0.71,.,.,.,.,.,.,.
CCCCn1nnnc1SCC(=O)c1cc(Cl)ccc1OC,0.71,0,4,10,-3,.,.,.
CCN(CC)CCCNC(=O)c1cn(CC)c2cc(N3CCN(C(=O)c4ccco4)CC3)c(F)cc2c1=O,0.065*,1,97*,20,98*,100*,88*,101*
O=C(Cc1cccs1)N/N=C/C(Cl)=C/c1ccccc1,.,3,3,0,-2,.,.,.
CC(C)CC(=O)N1CC(=O)Nc2ccc(F)cc2C1c1ccccc1 (configuration not stated),0.64,1,-2,0,-1,.,.,.
Cc1ccc(S(=O)(=O)N2CCOCC2)cc1C(=O)N1CCc2ccccc21,0.69,3,-2,4,-1,.,.,.
Cc1c(CC(=O)NCC(=O)NCC(=O)O)c(=O)oc2c(C)c3oc4c(c3cc12)CCCC4,0.67,1,.,2,.,.,.,.
CN1CCN(c2ccccc2NC(=O)c2ccc([N+](=O)[O-])o2)CC1,0.56,.,27*,-6,25*,101*,11*,38*
O=c1c(O)c(-c2ccc(O)c(O)c2)oc2cc(O)cc(O)c12,0.6,6,13*,6,10,9,4,5
Cc1cc2c(c(=O)o1)C(c1ccc([N+](=O)[O-])o1)C(C#N)=C(N)O2 (configuration not stated),0.63,7,19*,3,15*,100*,8.3*,19
COc1c(N2CCN[C@H](C)C2)c(F)cc2c(=O)c(C(=O)O)cn(C3CC3)c12,.,.,102*,.,103*,100*,100*,101*
O=C(Nc1nnc(-c2cccs2)o1)c1cccc(F)c1,0.35*,8,16*,12,5,9,14*,7
SMILES,E coli growth-1,phage Ecoli inh,AddAB inh,Tat transport,E coli growth-2,AddAB conf,RecBCD counter,Bact viability
CC1C(=O)N2CCCc3cc(S(=O)(=O)N(C)c4ccccc4)cc1c32 (configuration not stated),0.66,-2,44*,-1,23*,1,-2,0
O=C(Nc1cccc(NC(=O)c2cccs2)c1)c1ccc([N+](=O)[O-])o1,0.41*,11,27*,-13,16*,96*,9.4*,28*
CCn1cc(C(=O)O)c(=O)c2cc(F)c(N3CCN(C(=S)NC(=O)c4ccccc4Cl)CC3)cc21,0.075*,10,98*,-1,84*,102*,100*,102*
CCN(C(=O)C1CCCN(c2nc(-c3ccc(OC)cc3)no2)C1)c1ccccc1F (configuration not stated),0.77,1,22*,2,4,-2,1,-3
CCOc1ccc(S(=O)(=O)n2cc(F)c(=O)[nH]c2=O)cc1[N+](=O)[O-],0.73,10,24*,-1,17*,11,2,7
CCOC(=O)c1[nH]c2ccccc2c1NC(=O)C(CC)CC,0.71,2,63*,12,11*,-3,0,-2
O=C(Nc1ccc2oc(-c3ccccc3)nc2c1)c1cc(-n2cnnc2)ccc1Cl,0.69,1,95*,1,65*,4,-1,-2
COc1cc(CC(=O)OCC(=O)Nc2cccc([N+](=O)[O-])c2)cc(OC)c1OC,0.66,5,0,-3,0,.,.,.
Cc1nc2cc(NC(=O)CCS(=O)(=O)c3ccccc3)ccc2s1,0.69,4,1,-6,-2,.,.,.
O=C(Nc1ccc2oc(-c3ccncc3)nc2c1)c1ccc([N+](=O)[O-])o1,0.6,3,18*,0,15*,89*,8.8*,24
CCn1c(C)nnc1SCC(=O)Nc1ccc(C(C)=O)cc1,0.67,2,2,-4,1,.,.,.
COCCNc1nnc(Cc2ccc(OC)c(OC)c2)c(=O)[nH]1,0.63,0,-2,3,0,.,.,.
O=c1c2ccccc2n(Cc2ccc(F)cc2)c(=O)n1C1CCCC1,0.77,4,3,-1,1,.,.,.
CCOc1ccc(NC(=O)Nc2cc(OCC(F)(F)F)cc(OCC(F)(F)F)c2)cc1,0.7,2,2,7,-1,.,.,.
COc1ccccc1C(=O)NNc1ncc(C)s1,0.67,3,0,-4,-3,.,.,.
COc1ccc2[nH]c3c(c2c1)CCNC3c1ccc([N+](=O)[O-])o1 (configuration not stated),.,4,41*,5,10*,14*,3,1
CCOC(=O)c1[nH]c2ccccc2c1NC(C)=O,0.73,6,-3,-6,-3,.,.,.
